Results taken from PubChem BioAssay (EPA / NIEHS).
“And” between values parts separate entries of the source, which are not always exact repeats. Equal entries are not always repeated. Records with an inconclusive call do not appear. A structure can be active in one record and inactive in another. The source made the active and inactive calls. The calls were made as follows, unless noted: active = hit-call score of the fitted dose curve at least 0.9, where 1 is the maximum; inactive = score below 0.9.

Legend:
[1] = molecular target: human RAR-related Orphan Receptor gamma (RORg), RORC (gene 6097) (UniProt P51449); experiment: ATG_RORg_TRANS: Attagene TRANS-FACTORIAL HepG2 Assay for human RAR-related Orphan Receptor gamma (RORg) (AID 2283011; active = hit-call score of the fitted dose curve at least 0.9, where 1 is the maximum)
Sequence of human RAR-related Orphan Receptor gamma (RORg), RORC (gene 6097) (P51449 whole entry, looked up, the tested form may be a part): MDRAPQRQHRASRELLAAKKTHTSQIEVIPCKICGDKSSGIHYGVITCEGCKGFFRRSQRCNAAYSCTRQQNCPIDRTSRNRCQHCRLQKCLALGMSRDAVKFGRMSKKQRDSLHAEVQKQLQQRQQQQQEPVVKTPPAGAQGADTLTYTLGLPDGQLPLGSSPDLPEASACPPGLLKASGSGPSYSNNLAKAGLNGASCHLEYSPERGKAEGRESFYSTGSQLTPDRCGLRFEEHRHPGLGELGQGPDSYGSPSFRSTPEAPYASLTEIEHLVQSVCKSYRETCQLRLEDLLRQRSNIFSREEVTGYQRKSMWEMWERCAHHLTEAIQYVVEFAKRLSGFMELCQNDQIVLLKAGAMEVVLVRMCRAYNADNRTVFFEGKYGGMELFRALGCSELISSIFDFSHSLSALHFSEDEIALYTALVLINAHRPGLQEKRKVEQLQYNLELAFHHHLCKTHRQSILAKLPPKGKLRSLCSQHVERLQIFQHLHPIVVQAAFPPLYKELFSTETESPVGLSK
Summary of the method: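 Readout: reporter transcript induction (RT-PCR, fluorescent primer extension, capillary electrophoresis) after 24 h compound exposure of transiently transfected HepG2 cells carrying a RORg-Gal4 chimera and GAL4-UAS reporters; DMSO served as baseline, with increasing signal fitted.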

[2] = molecular target: Retinoic acid receptor RXR-alpha (Homo sapiens) (UniProt P19793); experiment: ATG_RXRa_TRANS: Attagene TRANS-FACTORIAL HepG2 Assay for human Retinoid X Receptor alpha (RXRa) (AID 2283012; active = hit-call score of the fitted dose curve at least 0.9, where 1 is the maximum)
Sequence of Retinoic acid receptor RXR-alpha (Homo sapiens) (P19793 whole entry, looked up, the tested form may be a part): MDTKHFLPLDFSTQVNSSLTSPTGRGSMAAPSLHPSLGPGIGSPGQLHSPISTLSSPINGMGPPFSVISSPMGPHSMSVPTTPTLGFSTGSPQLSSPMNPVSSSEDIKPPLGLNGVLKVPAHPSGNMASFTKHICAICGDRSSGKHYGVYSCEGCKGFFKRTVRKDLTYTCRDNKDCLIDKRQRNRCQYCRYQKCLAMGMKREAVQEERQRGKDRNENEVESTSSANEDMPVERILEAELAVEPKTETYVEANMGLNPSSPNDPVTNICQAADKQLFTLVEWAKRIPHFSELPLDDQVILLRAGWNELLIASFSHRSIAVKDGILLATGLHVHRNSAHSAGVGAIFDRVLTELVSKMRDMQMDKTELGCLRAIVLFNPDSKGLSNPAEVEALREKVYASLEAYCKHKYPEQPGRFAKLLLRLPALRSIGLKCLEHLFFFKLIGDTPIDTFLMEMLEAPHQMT
Summary of the method: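 HepG2 cells transiently transfected with multiplexed GAL4-UAS reporter units and chimeric NR-GAL4 fusions, dosed 24 h. Reporter mRNA measured by RT-PCR, FAM labelling, HpaI digestion and capillary electrophoresis; gain-of-signal fitted relative to DMSO baseline.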

[3] = molecular target: human Retinoid X Receptor beta (RXRb), RXRB (gene 6257) (UniProt P28702); experiment: ATG_RXRb_TRANS: Attagene TRANS-FACTORIAL HepG2 Assay for human Retinoid X Receptor beta (RXRb) (AID 2283013; active = hit-call score of the fitted dose curve at least 0.9, where 1 is the maximum)
Sequence of human Retinoid X Receptor beta (RXRb), RXRB (gene 6257) (P28702 whole entry, looked up, the tested form may be a part): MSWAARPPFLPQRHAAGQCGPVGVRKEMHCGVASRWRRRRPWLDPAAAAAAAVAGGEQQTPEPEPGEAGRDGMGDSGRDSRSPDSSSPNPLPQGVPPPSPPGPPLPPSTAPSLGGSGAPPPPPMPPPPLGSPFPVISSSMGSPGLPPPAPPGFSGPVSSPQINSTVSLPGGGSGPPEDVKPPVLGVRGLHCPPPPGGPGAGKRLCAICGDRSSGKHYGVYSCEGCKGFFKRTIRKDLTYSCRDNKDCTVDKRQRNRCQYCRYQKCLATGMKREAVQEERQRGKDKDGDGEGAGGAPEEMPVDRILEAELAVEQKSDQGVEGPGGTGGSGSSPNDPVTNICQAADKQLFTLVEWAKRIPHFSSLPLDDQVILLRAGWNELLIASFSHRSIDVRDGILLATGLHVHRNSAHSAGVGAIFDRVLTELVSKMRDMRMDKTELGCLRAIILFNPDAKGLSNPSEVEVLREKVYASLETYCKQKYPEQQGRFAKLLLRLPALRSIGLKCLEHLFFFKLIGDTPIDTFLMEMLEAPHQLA
Summary of the method: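 HepG2 cells transiently transfected with multiplexed reporter units driven by GAL4-UAS and exogenous chimeric NR-Gal4 proteins; treated 24 h. Reporter mRNA measured by RT-PCR, 6-FAM labelling and capillary electrophoresis; gain-of-signal fitted versus DMSO baseline.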

[4] = molecular target: human Thyroid Receptor alpha (THRa1), THRA (gene 7067) (UniProt P10827); experiment: ATG_THRa1_TRANS: Attagene TRANS-FACTORIAL HepG2 Assay for human Thyroid Receptor alpha (THRa1) (AID 2283014; active = hit-call score of the fitted dose curve at least 0.9, where 1 is the maximum)
Sequence of human Thyroid Receptor alpha (THRa1), THRA (gene 7067) (P10827 whole entry, looked up, the tested form may be a part): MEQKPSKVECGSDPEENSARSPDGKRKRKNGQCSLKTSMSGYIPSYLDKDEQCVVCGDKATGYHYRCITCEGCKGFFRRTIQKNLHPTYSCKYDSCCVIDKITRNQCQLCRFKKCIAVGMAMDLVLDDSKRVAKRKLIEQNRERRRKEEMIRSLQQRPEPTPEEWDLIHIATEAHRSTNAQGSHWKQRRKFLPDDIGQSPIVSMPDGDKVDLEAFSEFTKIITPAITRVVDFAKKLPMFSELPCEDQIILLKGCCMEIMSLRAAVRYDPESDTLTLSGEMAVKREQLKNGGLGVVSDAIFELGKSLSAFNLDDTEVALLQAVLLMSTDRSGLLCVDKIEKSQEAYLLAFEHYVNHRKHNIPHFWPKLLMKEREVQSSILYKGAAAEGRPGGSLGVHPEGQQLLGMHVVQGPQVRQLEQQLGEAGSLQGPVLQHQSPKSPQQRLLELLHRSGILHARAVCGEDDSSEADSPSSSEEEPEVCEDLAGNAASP
Summary of the method: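 HepG2 cells transiently transfected with multiplexed GAL4-UAS reporter units for exogenous chimeric THRa1-Gal4; reporter mRNA measured 24 h after dosing by RT-PCR, 6-FAM labelling, HpaI digestion and capillary electrophoresis. Gain-of-signal fitted versus DMSO baseline.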

[5] = read-out: E-selectin (Homo sapiens) (UniProt P16581); experiment: BSK_3C_Eselectin: BioMAP Diversity Plus: 3C Assay for Eselectin Biomarker Activity (AID 2283015); details: primary human endothelial cells (HUVEC); actives raise or lower the signal;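 as to outcome: cell surface E-selectin protein quantified by ELISA 24 h after dosing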
Summary of the method: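 Primary human umbilical vein endothelial cells (3C system) were dosed with chemical and cell-surface E-selectin measured by ELISA 24 h later. Bidirectional curve fitting used DMSO as negative control and baseline.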

[6] = read-out: Interleukin-1 alpha (IL1a), IL1A (gene 3552); experiment: BSK_BE3C_IL1a: BioMAP Diversity Plus: BE3C Assay for Interleukin-1 alpha (IL1a) Biomarker Activity (AID 2283016); details: primary human bronchial epithelial cells; actives raise or lower the signal
Summary of the method: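 Human primary bronchial epithelial cells (BE3C system) were dosed with compound and IL-1a measured by ELISA 24 h later. Activity was fitted bidirectionally against DMSO baseline; cytotoxicity was tracked in parallel cultures by SRB total-protein staining.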

[7] = read-out: Monocyte Chemoattractant Protein-1 (MCP1), CCL2 (gene 6347); experiment: BSK_3C_MCP1: BioMAP Diversity Plus: 3C Assay for Monocyte Chemoattractant Protein-1 (MCP1) Biomarker Activity (AID 2283017); details: primary human endothelial cells (HUVEC); actives raise or lower the signal
Summary of the method: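 Primary human umbilical vein endothelial cells (3C system) were exposed to test chemical for 24 h, after which MCP-1 was quantified by ELISA. Activity was fitted bidirectionally against DMSO as negative control and baseline.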

[8] = read-out: Monocyte Chemoattractant Protein-1 (MCP1), CCL2 (gene 6347); experiment: BSK_4H_MCP1: BioMAP Diversity Plus: 4H Assay for Monocyte Chemoattractant Protein-1 (MCP1) Biomarker Activity (AID 2283018); details: primary human endothelial cells (HUVEC); actives raise or lower the signal
Summary of the method: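 Human umbilical vein endothelial cells (4H system) dosed with chemical; MCP-1 measured by ELISA 24 h after dosing. Bidirectional curve fitting against DMSO negative control as baseline; parallel SRB total-protein staining tracks overt cytotoxicity.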

[9] = read-out: Human Leukocyte Antigen - DR isotype (HLADR), HLA-DRA (gene 3122); experiment: BSK_3C_HLADR: BioMAP Diversity Plus: 3C Assay for Human Leukocyte Antigen - DR isotype (HLADR) Biomarker Activity (AID 2283019); details: primary human endothelial cells (HUVEC); actives raise or lower the signal;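 as to outcome: ELISA of cell-surface HLA-DR on HUVEC 24 h after dosing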
Summary of the method: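 Primary human umbilical vein endothelial cells (3C system) were dosed with compound and cell-surface HLA-DR was quantified by ELISA at 24 h. Activity was fitted bidirectionally against DMSO as negative control and baseline.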

[10] = read-out: Interleukin-8 (IL8), CXCL8 (gene 3576); experiment: BSK_3C_IL8: BioMAP Diversity Plus: 3C Assay for Interleukin-8 (IL8) Biomarker Activity (AID 2283020); details: primary human endothelial cells (HUVEC); actives raise or lower the signal
Summary of the method: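 Primary human umbilical vein endothelial cells (3C system) were exposed to test chemical for 24 h, then IL-8 was quantified by ELISA. Responses were fitted bidirectionally against DMSO vehicle as baseline.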

[11] = read-out: Monokine induced gamma interferon (MIG), CXCL9 (gene 4283); experiment: BSK_3C_MIG: BioMAP Diversity Plus: 3C Assay for Monokine induced gamma interferon (MIG) Biomarker Activity (AID 2283021); details: primary human endothelial cells (HUVEC); actives raise or lower the signal;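 as to AC50: MIG protein level measured by immunoassay in the treated endothelial cultures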
Summary of the method: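 Primary human umbilical vein endothelial cells in the 3C system were exposed to chemical for 24 h, after which MIG was quantified by ELISA. Activity was fitted bidirectionally against DMSO as negative control and baseline.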

[12] = molecular target: human Vitamin D Receptor (VDR), VDR (gene 7421) (UniProt P11473); experiment: ATG_VDR_TRANS: Attagene TRANS-FACTORIAL HepG2 Assay for human Vitamin D Receptor (VDR) (AID 2283022; active = hit-call score of the fitted dose curve at least 0.9, where 1 is the maximum)
Sequence of human Vitamin D Receptor (VDR), VDR (gene 7421) (P11473 whole entry, looked up, the tested form may be a part): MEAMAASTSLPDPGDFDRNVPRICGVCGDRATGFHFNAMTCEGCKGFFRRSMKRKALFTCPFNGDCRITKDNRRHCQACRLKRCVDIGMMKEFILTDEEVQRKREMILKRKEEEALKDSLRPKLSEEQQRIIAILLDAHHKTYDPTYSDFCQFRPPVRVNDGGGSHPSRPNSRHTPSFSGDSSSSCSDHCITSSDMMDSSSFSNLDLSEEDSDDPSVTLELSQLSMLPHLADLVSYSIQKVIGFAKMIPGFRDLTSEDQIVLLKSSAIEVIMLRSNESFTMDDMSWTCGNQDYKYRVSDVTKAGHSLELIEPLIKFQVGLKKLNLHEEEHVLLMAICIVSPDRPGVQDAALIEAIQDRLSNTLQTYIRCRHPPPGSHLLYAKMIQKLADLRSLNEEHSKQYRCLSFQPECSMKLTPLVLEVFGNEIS
Summary of the method: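 HepG2 cells were transiently transfected with multiple GAL4-UAS reporter units, so signal reflects exogenous chimeric receptor-Gal4 activity. After 24 h compound exposure, reporter mRNA was measured by RT-PCR, fluorescent labelling and capillary electrophoresis, fitted for gain of signal versus DMSO.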

[13] = BSK_3C_SRB: Viability Assessment in the BioMAP Diversity Plus: 3C Assay (AID 2283023); details: primary human endothelial cells (HUVEC);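 also: fitted both ways against DMSO so a hit may be signal rise or drop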
Summary of the method: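 Primary human umbilical vein endothelial cells in the 3C system were read 24 h after compound dosing. Total protein was stained with 0.1% sulforhodamine B after 10% TCA fixation and read at 560 nm, with bidirectional fitting against DMSO as baseline.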

[14] = read-out: Matrix Metallopeptidase 1 (MMP1), MMP1 (gene 4312); experiment: BSK_BE3C_MMP1: BioMAP Diversity Plus: BE3C Assay for Matrix Metallopeptidase 1 (MMP1) Biomarker Activity (AID 2283024); details: primary human bronchial epithelial cells; actives raise or lower the signal
Summary of the method: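 Primary human bronchial epithelial cells were dosed with test chemicals, and MMP1 levels were measured by ELISA 24 h later. Data were fitted bidirectionally against DMSO as the negative control and activity baseline.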

[15] = BSK_3C_Vis: BioMAP Diversity Plus: 3C Assay for Morphology Visualization (AID 2283025); details: primary human endothelial cells (HUVEC);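 also: fitted both ways so gain or loss versus DMSO counts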
Summary of the method: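 Human umbilical vein endothelial cells in the 3C system were imaged by light microscopy 24 h after chemical dosing to record cell morphology. Activity was fitted bidirectionally against DMSO as negative control and baseline; the endpoint serves as a background control.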

[16] = read-out: Pselectin, SELP (gene 6403); experiment: BSK_4H_Pselectin: BioMAP Diversity Plus: 4H Assay for Pselectin Biomarker Activity (AID 2283026); details: primary human endothelial cells (HUVEC); actives raise or lower the signal
Summary of the method: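 Primary human umbilical vein endothelial cells were exposed to test chemical for 24 h, then cell-surface P-selectin was quantified by ELISA. Activity was fitted bidirectionally against DMSO as negative control and baseline.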

[17] = BSK_4H_SRB: Viability Assessment in the BioMAP Diversity Plus: 4H Assay (AID 2283027); details: primary human endothelial cells (HUVEC);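 also: cells exposed to compound for 24 h before staining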;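 as to AC50: curves fitted both ways versus DMSO so AC50 may be loss or gain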
Summary of the method: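 Absorbance at 560 nm of SRB-stained total protein served as the viability read-out in confluent primary human umbilical vein endothelium 24 h after chemical treatment. Curves were fitted bidirectionally against DMSO as negative control.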

[18] = BSK_BE3C_SRB: Viability Assessment in the BioMAP Diversity Plus: BE3C Assay (AID 2283028); details: primary human bronchial epithelial cells;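 as to AC50: fitted both ways so AC50 may mark signal gain or loss versus DMSO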
Summary of the method: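 Human primary bronchial epithelial cells were exposed to test chemicals for 24 h. Total protein in parallel cultures was then measured by staining with 0.1% sulforhodamine B after 10% TCA fixation, with absorbance read at 560 nm. Activity was fitted bidirectionally against DMSO.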

[19] = read-out: Thrombomodulin, THBD (gene 7056); experiment: BSK_3C_Thrombomodulin: BioMAP Diversity Plus: 3C Assay for Thrombomodulin Biomarker Activity (AID 2283029); details: primary human endothelial cells (HUVEC); actives raise or lower the signal
Summary of the method: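 Primary human umbilical vein endothelial cells (3C system) were exposed to chemical for 24 h, then thrombomodulin levels were measured by ELISA. Activity was fitted bidirectionally against the DMSO negative control as baseline.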

[20] = read-out: Urokinase-type plasminogen activator receptor (uPAR), PLAUR (gene 5329); experiment: BSK_4H_uPAR: BioMAP Diversity Plus: 4H Assay for Urokinase-type plasminogen activator receptor (uPAR) Biomarker Activity (AID 2283030); details: primary human endothelial cells (HUVEC); actives raise or lower the signal
Summary of the method: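 Primary human umbilical vein endothelial cells were exposed to chemical for 24 h before cell-surface uPAR was quantified by ELISA. Activity was fitted bidirectionally against the DMSO negative control baseline.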

Sequence of E-selectin (Homo sapiens) (P16581 whole entry, looked up): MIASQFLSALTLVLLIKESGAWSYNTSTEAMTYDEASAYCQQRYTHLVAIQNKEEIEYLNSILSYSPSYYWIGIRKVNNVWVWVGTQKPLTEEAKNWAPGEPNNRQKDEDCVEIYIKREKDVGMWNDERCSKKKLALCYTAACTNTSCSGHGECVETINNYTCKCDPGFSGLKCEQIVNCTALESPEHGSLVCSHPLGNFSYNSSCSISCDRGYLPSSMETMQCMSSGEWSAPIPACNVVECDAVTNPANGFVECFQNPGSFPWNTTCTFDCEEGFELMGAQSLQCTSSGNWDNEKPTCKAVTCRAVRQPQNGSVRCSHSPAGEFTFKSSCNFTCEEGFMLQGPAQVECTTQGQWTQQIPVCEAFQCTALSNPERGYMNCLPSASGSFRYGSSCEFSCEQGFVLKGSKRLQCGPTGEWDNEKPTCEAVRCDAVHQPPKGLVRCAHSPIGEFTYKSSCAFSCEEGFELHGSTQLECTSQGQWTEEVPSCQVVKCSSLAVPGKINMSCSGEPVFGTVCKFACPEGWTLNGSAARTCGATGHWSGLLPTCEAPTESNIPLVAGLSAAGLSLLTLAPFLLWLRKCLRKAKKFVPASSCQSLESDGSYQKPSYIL

For C=CCC1=C(C)C(OC(=O)C2C(C=C(C)C)C2(C)C)CC1=O (centres undefined), the outcome [1] was “inactive”, the outcome [2] was “inactive” and the AC50 [3] was 22.1 µM (active). The outcome [3] was “inactive”, the outcome [4] was “inactive” and the AC50 [5] was 30.3 µM (active) [middle of 4 runs]. For the same compound, the outcome [6] was “inactive”, the AC50 [7] was 33.1 µM (active) and 33.5 µM (active) and the AC50 [8] was 21 µM (active) and 34.3 µM (active). The outcome [8] was “inactive”, the AC50 [9] was 32.2 µM (active) and 28 µM (active) and 29.1 µM (active) and the AC50 [10] was 32.3 µM (active) [middle of 4 runs]. The AC50 [11] was 31.7 µM (active), the outcome [11] was “inactive” and the AC50 [12] was 105 µM (active). For the same compound, the outcome [12] was “inactive”, the AC50 [13] was 32.8 µM (active) [middle of 4 runs] and the AC50 [14] was 9.44 µM (active) and 7.51 µM (active). The outcome [14] was “inactive”, the AC50 [15] was 39.4 µM (active) and 39 µM (active) and the outcome [15] was “inactive”. The AC50 [16] was 34.9 µM (active) and 33 µM (active) and 33.2 µM (active), the outcome [16] was “inactive” and the AC50 [17] was 32.7 µM (active) [middle of 4 runs]. For the same compound, the outcome [18] was “inactive”, the outcome [19] was “inactive” and the AC50 [20] was 38.4 µM (active) and 32.8 µM (active). For the same compound, the outcome [20] was “inactive”.
For CCNc1nc(Cl)nc(NC(C)C)n1, the outcome [1] was “inactive”, the outcome [2] was “inactive” and the outcome [3] was “inactive”. For the same compound, the outcome [4] was “inactive”, the outcome [5] was “inactive” and the outcome [6] was “inactive”. The outcome [7] was “inactive”, the outcome [8] was “inactive” and the outcome [9] was “inactive”. The outcome [10] was “inactive”, the outcome [11] was “inactive” and the outcome [12] was “inactive”. For the same compound, the outcome [13] was “inactive”, the outcome [14] was “inactive” and the outcome [15] was “inactive”. The outcome [16] was “inactive”, the outcome [17] was “inactive” and the outcome [18] was “inactive”. The outcome [19] was “inactive” and the outcome [20] was “inactive”.
For COc1ccc(C(c2ccc(OC)cc2)C(Cl)(Cl)Cl)cc1, the outcome [1] was “inactive”, the outcome [2] was “inactive” and the outcome [3] was “inactive”. The outcome [4] was “inactive”, the AC50 [5] was 25.6 µM (active) and the outcome [6] was “inactive”. The AC50 [7] was 26.4 µM (active), the AC50 [8] was 13.3 µM (active) and the AC50 [9] was 25.8 µM (active). For the same compound, the AC50 [10] was 24.9 µM (active), the outcome [11] was “inactive” and the outcome [12] was “inactive”. For the same compound, the AC50 [13] was 20.1 µM (active), the AC50 [14] was 6.22 µM (active) and the AC50 [15] was 15.2 µM (active). For the same compound, the AC50 [16] was 33.4 µM (active), the AC50 [17] was 26.9 µM (active) and the AC50 [18] was 19.4 µM (active). The outcome [19] was “inactive” and the outcome [20] was “inactive”.
For CCCN(CCC)c1c([N+](=O)[O-])cc(S(N)(=O)=O)cc1[N+](=O)[O-], the outcome [1] was “inactive”, the outcome [2] was “inactive” and the outcome [3] was “inactive”. The outcome [4] was “inactive”, the AC50 [5] was 37.1 µM (active) [middle of 4 runs] and the AC50 [6] was 39.6 µM (active) [middle of 4 runs]. For the same compound, the AC50 [7] was 36 µM (active) [middle of 4 runs], the AC50 [8] was 34.4 µM (active) [middle of 4 runs] and the AC50 [9] was 38.6 µM (active) [middle of 4 runs]. For the same compound, the AC50 [10] was 34.2 µM (active) [middle of 4 runs], the AC50 [11] was 39 µM (active) and 41.1 µM (active) and 35.7 µM (active) and the AC50 [12] was 61.2 µM (active). The outcome [12] was “inactive”, the AC50 [13] was 31.3 µM (active) [middle of 4 runs] and the AC50 [14] was 36 µM (active) [middle of 4 runs]. For the same compound, the AC50 [15] was 41 µM (active) and 41.8 µM (active) and 16.3 µM (active), the AC50 [16] was 34.2 µM (active) [middle of 4 runs] and the AC50 [17] was 32.3 µM (active) [middle of 4 runs]. The AC50 [18] was 34.3 µM (active) [middle of 4 runs], the outcome [19] was “inactive” and the AC50 [20] was 33 µM (active) [middle of 4 runs].
